Molecules are shown by their SMILES. Several values for one entry are separate records, joined by “and”; a condition that tells them apart may be missing. Equal entries are not always repeated. Records with an inconclusive call do not appear. More than one record can exist for a structure, and the calls need not agree. Activity calls are given as the source filed them. The calls were made as follows: active = hit-call score of the fitted dose curve at least 0.9, where 1 is the maximum; inconclusive = response in the unintended direction; inactive = score below 0.9.

AC50 and outcome data for 11 compounds are collected here from PubChem BioAssay (EPA / NIEHS).

The target in assay [1] is chimpanzee Androgen Receptor (AR), AR (gene 747460) (UniProt O97775). Briefly: NVS_NR_cAR: NovaScreen (NVS) Nuclear Receptor Binding Assay for chimpanzee Androgen Receptor (AR) (AID 2283346).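 Also: a loss of bound radioligand signal versus DMSO counts as binding.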 Summed up: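 Radioligand binding to chimpanzee AR expressed in Sf9/Sf21 cells, cell-free, measured 72 h after dosing by lysate-based scintillation counting. Loss of signal vs DMSO; initial duplicate screen at 25 uM, actives retested in concentration series.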
Chain of chimpanzee Androgen Receptor (AR), AR (gene 747460) (O97775 whole entry, looked up): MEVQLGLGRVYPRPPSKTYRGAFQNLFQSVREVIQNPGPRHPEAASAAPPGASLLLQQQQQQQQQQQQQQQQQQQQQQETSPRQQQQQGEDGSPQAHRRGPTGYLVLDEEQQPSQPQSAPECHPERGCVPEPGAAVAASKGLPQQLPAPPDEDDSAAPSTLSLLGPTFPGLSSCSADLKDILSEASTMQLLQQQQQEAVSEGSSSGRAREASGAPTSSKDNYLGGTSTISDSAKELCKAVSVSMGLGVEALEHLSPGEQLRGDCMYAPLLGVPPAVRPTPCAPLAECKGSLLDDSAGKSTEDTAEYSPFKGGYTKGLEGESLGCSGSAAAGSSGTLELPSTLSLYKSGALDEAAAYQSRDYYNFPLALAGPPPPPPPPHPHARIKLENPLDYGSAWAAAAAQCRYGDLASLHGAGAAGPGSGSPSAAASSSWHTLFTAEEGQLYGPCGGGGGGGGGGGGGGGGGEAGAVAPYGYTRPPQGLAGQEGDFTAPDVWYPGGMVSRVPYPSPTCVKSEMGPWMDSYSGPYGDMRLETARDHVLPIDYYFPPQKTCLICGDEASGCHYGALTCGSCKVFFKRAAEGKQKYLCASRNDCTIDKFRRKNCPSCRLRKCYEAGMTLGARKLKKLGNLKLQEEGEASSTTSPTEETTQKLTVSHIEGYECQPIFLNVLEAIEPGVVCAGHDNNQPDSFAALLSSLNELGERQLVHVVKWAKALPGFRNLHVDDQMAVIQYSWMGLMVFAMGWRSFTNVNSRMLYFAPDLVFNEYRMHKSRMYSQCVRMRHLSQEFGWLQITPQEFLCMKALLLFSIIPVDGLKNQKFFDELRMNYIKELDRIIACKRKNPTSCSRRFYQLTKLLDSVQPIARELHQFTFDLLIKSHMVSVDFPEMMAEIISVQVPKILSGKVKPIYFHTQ

Assay [2] addresses rat Mineralocorticoid Receptor (MR), Nr3c2 (gene 25672) (UniProt P22199). Briefly: NVS_NR_rMR: NovaScreen (NVS) Nuclear Receptor Binding Assay for rat Mineralocorticoid Receptor (MR) (AID 2283355). Put shortly: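 Cell-free radioligand binding to mineralocorticoid receptor from adrenalectomized rat brain supernatant, scintillation counting after 24 h. Primary screen in duplicate at 25 uM; actives retested in concentration series. Loss of specific binding versus DMSO.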

In assay [3] the target is Estrogen receptor (Homo sapiens) (UniProt P03372). Briefly: OT_ER_ERaERa_1440: Odyssey Thera (OT) 24-hour HEK293T Protein-Complementation Assay for Estrogen Receptor-alpha/-alpha Homodimer (AID 2283349).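 Also: hits raise fluorescence above DMSO for agonists and antagonists alike.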 Put shortly:
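HEK293T cells stably expressing the human ER alpha ligand-binding domain (aa 310-547) as a homodimer PCA were dosed for 24 hours. Fluorescence intensity was read by laser scanning cytometry, and gain of signal was fitted relative to DMSO vehicle.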

Assay [4] concerns the target Bile acid receptor (Homo sapiens) (UniProt Q96RI1). The assay is described as follows: NVS_NR_hFXR_Antagonist: NovaScreen (NVS) Nuclear Receptor Binding Assay for human Farnesoid X Receptor Antagonism (FXR) (AID 2283350). Put shortly:
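Cell-free TR-FRET ligand-binding read-out on human FXR (NR1H4) in antagonist mode, measured 1 h after dosing. Primary screen in duplicate at 25 uM, actives retested in concentration series; signal loss scored versus DMSO.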

Assay [5] addresses T1, Estrogen receptor (Homo sapiens) + Estrogen receptor beta (Homo sapiens) (UniProt P03372+Q92731). The assay is described as follows: OT_ER_ERaERb_0480: Odyssey Thera (OT) 8-hour HEK293T Protein-Complementation Assay for Estrogen Receptor-alpha/-beta Heterodimer (AID 2283352). Summed up:
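HEK293T protein-fragment complementation assay of ER-alpha/ER-beta LBD heterodimerisation, read 8 h after dosing. Mean nuclear/cytoplasmic fluorescence intensity measured by laser scanning cytometry; gain of signal fitted relative to DMSO.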

For assay [6], the target named is T1, Estrogen receptor (Homo sapiens) + Estrogen receptor beta (Homo sapiens). The assay is described as follows: OT_ER_ERaERb_1440: Odyssey Thera (OT) 24-hour HEK293T Protein-Complementation Assay for Estrogen Receptor-alpha/-beta Homodimer (AID 2283356).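 Also: heteromer of ER alpha and ER beta binding domains; hits raise reporter fluorescence and both agonists and antagonists give an increase.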 Summed up: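 HEK293T stably expressing a PCA of ER alpha LBD (aa 310-547) and ER beta LBD (aa 263-489). After 24 h compound exposure, mean fluorescence intensity in nucleus (agonists) or nucleus and cytoplasm (antagonists) measured by laser scanning cytometry versus vehicle.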

Assay [7] deals with Estrogen receptor beta (Homo sapiens) (UniProt Q92731). The assay is described as follows: OT_ER_ERbERb_0480: Odyssey Thera (OT) 8-hour HEK293T Protein-Complementation Assay for Estrogen Receptor-beta/-beta Homodimer (AID 2283357).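 Also: active means signal gain over DMSO baseline.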 Summed up:
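Fluorescence intensity, nuclear for agonists and nuclear plus cytoplasmic for antagonists, was quantified by laser scanning cytometry versus vehicle after 8 h treatment. The cells were HEK293T stably carrying ER beta LBD fragment-complementation partners.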

For assay [8], the target named is Estrogen receptor (Homo sapiens) (UniProt P03372). Briefly: OT_ER_ERaERa_0480: Odyssey Thera (OT) 8-hour HEK293T Protein-Complementation Assay for Estrogen Receptor-alpha/-alpha Homodimer (AID 2283351).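 Also: rise in fluorescence from reassembled reporter fragments on ERα LBD homodimer in nucleus or whole cell.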 Put shortly: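 HEK293T, stable ERα LBD (aa 310-547) PCA homodimer; 8 h compound exposure; fluorescence intensity, laser scanning cytometer; positive fitting direction, DMSO baseline.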
Chain of Estrogen receptor (Homo sapiens) (P03372 whole entry, looked up, the tested form may be a part): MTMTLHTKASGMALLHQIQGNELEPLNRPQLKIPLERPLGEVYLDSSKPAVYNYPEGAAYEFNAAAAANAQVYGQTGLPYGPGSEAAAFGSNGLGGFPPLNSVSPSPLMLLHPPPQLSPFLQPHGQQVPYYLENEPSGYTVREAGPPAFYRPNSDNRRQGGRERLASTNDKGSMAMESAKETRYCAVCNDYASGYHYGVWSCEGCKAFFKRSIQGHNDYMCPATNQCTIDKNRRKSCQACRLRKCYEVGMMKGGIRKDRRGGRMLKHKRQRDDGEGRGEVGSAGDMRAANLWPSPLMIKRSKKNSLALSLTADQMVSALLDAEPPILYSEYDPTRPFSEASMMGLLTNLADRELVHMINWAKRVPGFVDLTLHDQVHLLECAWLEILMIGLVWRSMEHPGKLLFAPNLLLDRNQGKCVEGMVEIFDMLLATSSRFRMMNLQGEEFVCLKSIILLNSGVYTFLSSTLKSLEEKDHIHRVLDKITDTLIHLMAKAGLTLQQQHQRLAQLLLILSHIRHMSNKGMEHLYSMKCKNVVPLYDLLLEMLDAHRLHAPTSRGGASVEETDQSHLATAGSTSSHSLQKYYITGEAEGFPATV

For assay [9], the target named is Androgen Receptor/SRC-1 Co-activator, AR (gene 367) (UniProt P10275). The assay is described as follows: OT_AR_ARSRC1_0960: Odyssey Thera (OT) 16-hour HEK293T Protein-Complementation Assay for Androgen Receptor/SRC-1 Co-activator (AID 2283353).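 Also: actives raise the signal above DMSO so potency reflects increased AR and SRC-1 complex.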 Summed up:
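Split-Venus PCA, AR/SRC-1 fusions, stable HEK293T; 16 h compound exposure; imaged at 488 and 635 nm; N/C ratio (488 nm channel), min 400 cells/image; positive-direction fit, DMSO baseline.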

Assay [10] has the same target. Briefly: OT_AR_ARSRC1_0480: Odyssey Thera (OT) 8-hour HEK293T Protein-Complementation Assay for Androgen Receptor/SRC-1 Co-activator (AID 2283354).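 Also: hits raise the complementation signal above DMSO so AC50 marks enhancers.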 Put shortly: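 HEK293T cells stably expressing AR and SRC-1 fused to Venus YFP fragments, imaged 8 h after dosing. Complementation fluorescence scored as nuclear/cytoplasmic ratio at 488 nm in at least 400 cells per image; gain fitted versus DMSO.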

Chain of Bile acid receptor (Homo sapiens) (Q96RI1 whole entry, looked up): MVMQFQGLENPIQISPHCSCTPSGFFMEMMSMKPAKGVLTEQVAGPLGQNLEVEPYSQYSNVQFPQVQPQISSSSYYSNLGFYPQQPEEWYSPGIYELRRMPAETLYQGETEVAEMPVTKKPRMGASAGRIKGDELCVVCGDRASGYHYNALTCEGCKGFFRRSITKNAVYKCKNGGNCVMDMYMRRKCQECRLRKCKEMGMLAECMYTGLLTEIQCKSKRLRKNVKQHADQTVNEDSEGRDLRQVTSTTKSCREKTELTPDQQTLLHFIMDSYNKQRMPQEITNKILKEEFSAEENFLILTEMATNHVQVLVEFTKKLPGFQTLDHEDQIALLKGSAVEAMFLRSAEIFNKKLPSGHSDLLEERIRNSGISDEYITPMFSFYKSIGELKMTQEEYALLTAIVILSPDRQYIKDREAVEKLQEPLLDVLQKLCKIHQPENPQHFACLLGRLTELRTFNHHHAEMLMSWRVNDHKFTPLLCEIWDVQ
T1 sequence (P03372 whole entry, looked up, the tested form may be a part): as the sequence (P03372 whole entry, looked up, the tested form may be a part) above
T1 sequence (Q92731 whole entry, looked up, the tested form may be a part): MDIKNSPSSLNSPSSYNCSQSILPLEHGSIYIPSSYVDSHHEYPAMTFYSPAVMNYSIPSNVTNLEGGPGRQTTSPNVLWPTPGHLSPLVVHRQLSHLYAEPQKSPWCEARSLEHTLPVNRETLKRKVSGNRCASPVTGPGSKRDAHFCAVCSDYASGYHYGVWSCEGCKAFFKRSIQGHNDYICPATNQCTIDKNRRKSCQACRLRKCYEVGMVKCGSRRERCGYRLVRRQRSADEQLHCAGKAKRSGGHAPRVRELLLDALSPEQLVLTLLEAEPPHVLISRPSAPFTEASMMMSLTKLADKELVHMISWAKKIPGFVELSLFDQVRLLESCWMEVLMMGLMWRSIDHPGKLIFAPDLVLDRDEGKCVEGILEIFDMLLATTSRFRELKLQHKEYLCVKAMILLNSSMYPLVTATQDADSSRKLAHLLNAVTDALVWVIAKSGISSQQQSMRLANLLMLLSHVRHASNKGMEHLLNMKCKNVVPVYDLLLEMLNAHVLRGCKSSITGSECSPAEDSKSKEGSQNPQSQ
Chain of Androgen Receptor/SRC-1 Co-activator, AR (gene 367) (P10275 whole entry, looked up, the tested form may be a part): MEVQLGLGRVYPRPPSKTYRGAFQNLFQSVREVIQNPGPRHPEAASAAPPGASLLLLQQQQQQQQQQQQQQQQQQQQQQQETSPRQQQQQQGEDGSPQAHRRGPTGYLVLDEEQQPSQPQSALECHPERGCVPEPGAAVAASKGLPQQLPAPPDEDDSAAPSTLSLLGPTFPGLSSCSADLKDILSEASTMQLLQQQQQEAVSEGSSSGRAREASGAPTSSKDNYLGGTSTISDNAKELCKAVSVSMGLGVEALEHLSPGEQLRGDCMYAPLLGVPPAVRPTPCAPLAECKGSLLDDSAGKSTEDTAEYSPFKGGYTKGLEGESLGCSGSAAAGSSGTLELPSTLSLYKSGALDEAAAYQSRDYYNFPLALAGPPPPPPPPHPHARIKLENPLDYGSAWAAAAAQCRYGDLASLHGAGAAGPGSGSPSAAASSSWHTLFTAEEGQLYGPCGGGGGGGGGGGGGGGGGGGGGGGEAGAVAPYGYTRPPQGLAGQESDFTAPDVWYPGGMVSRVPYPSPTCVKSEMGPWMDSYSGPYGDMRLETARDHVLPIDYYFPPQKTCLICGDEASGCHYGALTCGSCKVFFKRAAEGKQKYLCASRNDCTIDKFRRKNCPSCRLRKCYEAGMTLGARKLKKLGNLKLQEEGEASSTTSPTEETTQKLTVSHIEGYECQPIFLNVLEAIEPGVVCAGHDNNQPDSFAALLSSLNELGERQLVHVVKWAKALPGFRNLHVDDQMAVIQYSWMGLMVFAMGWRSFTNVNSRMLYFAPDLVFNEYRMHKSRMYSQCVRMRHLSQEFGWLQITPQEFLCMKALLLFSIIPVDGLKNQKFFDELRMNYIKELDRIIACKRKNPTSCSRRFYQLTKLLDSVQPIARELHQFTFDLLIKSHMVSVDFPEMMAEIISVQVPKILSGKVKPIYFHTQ
Chain of Estrogen receptor beta (Homo sapiens) (Q92731 whole entry, looked up, the tested form may be a part): as the sequence (Q92731 whole entry, looked up, the tested form may be a part) above
Chain of rat Mineralocorticoid Receptor (MR), Nr3c2 (gene 25672) (P22199 whole entry, looked up): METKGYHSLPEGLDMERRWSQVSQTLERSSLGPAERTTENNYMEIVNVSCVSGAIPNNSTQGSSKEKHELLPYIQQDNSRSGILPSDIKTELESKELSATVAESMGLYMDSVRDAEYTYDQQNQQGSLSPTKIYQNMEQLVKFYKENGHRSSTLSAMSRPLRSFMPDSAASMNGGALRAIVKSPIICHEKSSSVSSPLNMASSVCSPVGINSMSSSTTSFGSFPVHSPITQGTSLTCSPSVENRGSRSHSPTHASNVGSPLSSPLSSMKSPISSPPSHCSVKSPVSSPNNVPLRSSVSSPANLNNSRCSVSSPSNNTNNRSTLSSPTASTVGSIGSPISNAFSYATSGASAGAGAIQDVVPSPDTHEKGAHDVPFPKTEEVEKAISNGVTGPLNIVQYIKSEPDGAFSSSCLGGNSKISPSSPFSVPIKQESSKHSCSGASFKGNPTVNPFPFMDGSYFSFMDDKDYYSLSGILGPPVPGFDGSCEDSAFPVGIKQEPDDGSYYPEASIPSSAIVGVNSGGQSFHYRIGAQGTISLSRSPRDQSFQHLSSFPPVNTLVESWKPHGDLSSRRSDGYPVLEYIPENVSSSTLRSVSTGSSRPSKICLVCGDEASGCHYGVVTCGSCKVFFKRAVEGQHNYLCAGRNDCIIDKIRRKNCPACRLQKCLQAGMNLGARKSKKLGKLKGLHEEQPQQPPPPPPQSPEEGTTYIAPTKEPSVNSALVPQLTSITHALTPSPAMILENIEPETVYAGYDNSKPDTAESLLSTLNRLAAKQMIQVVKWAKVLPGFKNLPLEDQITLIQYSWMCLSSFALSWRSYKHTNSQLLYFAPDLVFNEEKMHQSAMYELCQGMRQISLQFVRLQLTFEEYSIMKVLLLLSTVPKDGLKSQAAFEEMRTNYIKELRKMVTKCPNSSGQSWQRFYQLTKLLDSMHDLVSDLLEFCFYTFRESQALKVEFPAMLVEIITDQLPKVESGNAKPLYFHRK

As to `C[C@]12CC[C@@H]3c4ccc(O)cc4CC[C@H]3[C@@H]1CCC2=O`, in [1], the AC50 was 0.472 µM (active) and the compound was called inactive. For the same compound, the compound was classed as inactive in assay [2].

Turning to `CC1(C)NC(=O)N(c2ccc([N+](=O)[O-])c(C(F)(F)F)c2)C1=O`, the AC50 in assay [1] is 1.06 µM (active) and 136 nM (active).

For `CCN(Cc1cccc(S(=O)(=O)O)c1)c1ccc(C(=C2C=CC(=[N+](CC)Cc3cccc(S(=O)(=O)O)c3)C=C2)c2ccccc2S(=O)(=O)[O-])cc1`, the half-maximal activity concentration (AC50) in assay [1] was 16.1 µM (active). The compound was classed as inactive in assay [3], in assay [4], in assay [5], in assay [6] and in assay [7].

`Cc1cc2c(cc1C(F)(F)F)N(C(=O)Nc1ccc(Oc3cccnc3C)nc1)CC2`: the compound was classed as inactive in assay [1], in assay [3], in assay [8] and in [6].

Take `CC(=O)N1CCN(c2ccc(OC[C@H]3CO[C@](Cn4ccnc4)(c4ccc(Cl)cc4Cl)O3)cc2)CC1`: the result in assay [3], in assay [8] and in assay [5] was inactive. In assay [4], the concentration at half-maximal activity (AC50) was 20.2 µM (active).

`O=C(OCCCCCCOC(=O)c1ccccc1)c1ccccc1`: the compound was called inactive in [3] and in assay [8].

Consider `CN(C)c1ccc(C(=C2C=CC(=[N+](C)C)C=C2)c2ccc(N(C)C)cc2)cc1`, for which the half-maximal activity concentration (AC50) was 17.7 µM (active) in assay [1], 0.273 µM (active) in assay [9] and 3.28 µM (active) in [10]. Moreover, the result in assay [3], in assay [8] and in assay [6] was inactive.

With `Cc1oc2c(NC(=O)c3c(Cl)cccc3Cl)cccc2c1C(C)(C)O`, the compound was classed as inactive in assay [1], in [3] and in assay [8].

Regarding `CC(C)(C)c1cc(/C=C2\SC(N)=NC2=O)cc(C(C)(C)C)c1O`, the AC50 in [1] is 33.9 µM (active). Further, the result in assay [3] and in assay [8] was inactive.

Take `O=c1[nH]sc2ccccc12`: the call in assay [3], in assay [4], in assay [8], in assay [6] and in assay [7] was inactive.

On to `Cc1c2ccccc2c(C)c2c1ccc1ccccc12`, for which the compound was called inactive in assay [1], in assay [3], in assay [8] and in assay [5]. The AC50 in [9] is 13.7 µM (active); in assay [10] it was 11.6 µM (active).

The term AC50 denotes the concentration giving half of the maximal activity seen.
